Tests used:
Assay in all cases: log2 ratio of Biotin-Ahx-Ub-VS probe labelling (fragment/DMSO); higher = less target engagement (more negative = stronger competition), active = hit call of the paper (q ≤ 0.05, log2 ratio ≤ -1)
Settings in all cases: compound concentration: 200 uM; treatment time: 3 h
[1] = molecular target: T1, USP42 (UniProt Q9H9J4)
T1 sequence (whole entry): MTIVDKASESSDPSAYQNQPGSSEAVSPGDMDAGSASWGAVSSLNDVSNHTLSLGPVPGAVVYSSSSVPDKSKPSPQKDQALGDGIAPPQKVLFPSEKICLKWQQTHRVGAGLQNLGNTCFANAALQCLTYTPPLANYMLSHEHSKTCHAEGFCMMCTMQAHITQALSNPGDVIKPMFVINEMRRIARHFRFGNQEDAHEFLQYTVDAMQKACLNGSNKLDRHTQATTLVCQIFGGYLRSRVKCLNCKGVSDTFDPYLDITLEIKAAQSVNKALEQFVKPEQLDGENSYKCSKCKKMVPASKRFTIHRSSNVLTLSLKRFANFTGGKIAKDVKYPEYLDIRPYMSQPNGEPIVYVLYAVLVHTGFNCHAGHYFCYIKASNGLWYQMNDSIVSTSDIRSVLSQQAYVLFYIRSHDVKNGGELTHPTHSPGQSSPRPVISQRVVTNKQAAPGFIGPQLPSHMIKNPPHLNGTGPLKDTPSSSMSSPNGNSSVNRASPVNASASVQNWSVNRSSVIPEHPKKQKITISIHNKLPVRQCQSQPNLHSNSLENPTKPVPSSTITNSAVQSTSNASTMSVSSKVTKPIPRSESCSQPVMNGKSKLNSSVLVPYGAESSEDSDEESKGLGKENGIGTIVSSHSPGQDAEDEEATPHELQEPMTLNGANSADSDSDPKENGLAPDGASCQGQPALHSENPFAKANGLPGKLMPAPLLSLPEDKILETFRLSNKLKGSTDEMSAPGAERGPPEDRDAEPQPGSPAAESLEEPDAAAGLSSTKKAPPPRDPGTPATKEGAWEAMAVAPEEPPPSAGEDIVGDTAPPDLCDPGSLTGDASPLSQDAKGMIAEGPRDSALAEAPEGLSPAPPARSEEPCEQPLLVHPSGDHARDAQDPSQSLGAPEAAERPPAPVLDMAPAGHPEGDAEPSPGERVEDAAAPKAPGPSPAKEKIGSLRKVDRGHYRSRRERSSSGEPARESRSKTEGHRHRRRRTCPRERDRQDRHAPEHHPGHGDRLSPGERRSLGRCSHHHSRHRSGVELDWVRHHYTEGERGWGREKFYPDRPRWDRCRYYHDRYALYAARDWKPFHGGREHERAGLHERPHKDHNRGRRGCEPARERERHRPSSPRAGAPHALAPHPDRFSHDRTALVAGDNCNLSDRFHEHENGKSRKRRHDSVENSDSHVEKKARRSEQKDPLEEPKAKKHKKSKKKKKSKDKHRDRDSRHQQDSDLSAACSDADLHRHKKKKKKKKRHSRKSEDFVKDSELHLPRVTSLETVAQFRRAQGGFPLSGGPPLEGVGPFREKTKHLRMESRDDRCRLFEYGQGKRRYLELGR
Procedure, shortened: (§1)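 Average log2 ratios of fragment over vehicle were obtained by unpaired t-test from global-median-normalised Spectronaut label-free quantities. Proteins with ≥2 unique peptides were included. HEK293T lysate (495 µg per sample) was treated in triplicate with fragment at 200 µM or vehicle for 3 h, then with Biotin-Ahx-Ub-VS at 0.5 µM final for 1 h, and labelled DUBs were NeutrAvidin-enriched and run by diaPASEF LC-MS/MS.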

[2] = molecular target: USP46 (UniProt P62068)
Procedure, shortened: as §1

[3] = molecular target: T2, USP47 (UniProt Q96K76)
T2 sequence (whole entry): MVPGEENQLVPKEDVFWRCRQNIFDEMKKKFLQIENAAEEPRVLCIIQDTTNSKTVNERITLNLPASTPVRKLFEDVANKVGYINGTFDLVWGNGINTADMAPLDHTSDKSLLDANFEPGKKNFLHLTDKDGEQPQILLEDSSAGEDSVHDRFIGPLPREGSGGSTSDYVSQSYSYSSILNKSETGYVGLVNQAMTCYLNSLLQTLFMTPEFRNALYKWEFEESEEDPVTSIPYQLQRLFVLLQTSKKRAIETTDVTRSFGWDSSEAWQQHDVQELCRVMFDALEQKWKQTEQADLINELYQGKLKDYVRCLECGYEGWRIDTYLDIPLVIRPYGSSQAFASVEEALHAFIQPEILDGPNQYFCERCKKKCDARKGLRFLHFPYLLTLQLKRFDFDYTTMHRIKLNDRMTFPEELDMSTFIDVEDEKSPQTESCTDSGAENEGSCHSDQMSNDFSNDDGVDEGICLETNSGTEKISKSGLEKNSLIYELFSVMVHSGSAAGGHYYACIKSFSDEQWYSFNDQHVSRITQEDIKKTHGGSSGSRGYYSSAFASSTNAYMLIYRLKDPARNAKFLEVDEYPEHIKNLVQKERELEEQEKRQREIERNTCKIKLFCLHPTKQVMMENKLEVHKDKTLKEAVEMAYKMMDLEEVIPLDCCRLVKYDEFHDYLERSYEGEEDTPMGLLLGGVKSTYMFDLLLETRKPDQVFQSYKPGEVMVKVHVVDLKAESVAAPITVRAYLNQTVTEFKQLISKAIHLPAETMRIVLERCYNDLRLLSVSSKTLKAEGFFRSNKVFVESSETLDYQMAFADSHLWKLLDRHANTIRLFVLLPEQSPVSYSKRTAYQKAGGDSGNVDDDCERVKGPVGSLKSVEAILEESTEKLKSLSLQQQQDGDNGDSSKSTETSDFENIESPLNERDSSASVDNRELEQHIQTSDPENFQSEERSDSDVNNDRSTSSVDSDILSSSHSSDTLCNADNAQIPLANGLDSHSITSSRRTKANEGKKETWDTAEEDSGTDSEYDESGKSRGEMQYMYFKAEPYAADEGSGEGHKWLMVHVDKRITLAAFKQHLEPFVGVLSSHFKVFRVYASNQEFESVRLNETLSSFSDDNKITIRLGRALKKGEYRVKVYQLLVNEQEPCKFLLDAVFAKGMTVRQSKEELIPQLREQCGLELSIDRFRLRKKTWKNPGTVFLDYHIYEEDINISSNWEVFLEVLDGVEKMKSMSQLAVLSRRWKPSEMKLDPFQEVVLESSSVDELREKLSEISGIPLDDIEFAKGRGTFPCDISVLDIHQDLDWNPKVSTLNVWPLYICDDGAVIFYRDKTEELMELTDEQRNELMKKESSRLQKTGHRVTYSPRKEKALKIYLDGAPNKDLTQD
Procedure, shortened: as §1

[4] = molecular target: T3, USP48 (UniProt Q86UV5)
T3 sequence (whole entry): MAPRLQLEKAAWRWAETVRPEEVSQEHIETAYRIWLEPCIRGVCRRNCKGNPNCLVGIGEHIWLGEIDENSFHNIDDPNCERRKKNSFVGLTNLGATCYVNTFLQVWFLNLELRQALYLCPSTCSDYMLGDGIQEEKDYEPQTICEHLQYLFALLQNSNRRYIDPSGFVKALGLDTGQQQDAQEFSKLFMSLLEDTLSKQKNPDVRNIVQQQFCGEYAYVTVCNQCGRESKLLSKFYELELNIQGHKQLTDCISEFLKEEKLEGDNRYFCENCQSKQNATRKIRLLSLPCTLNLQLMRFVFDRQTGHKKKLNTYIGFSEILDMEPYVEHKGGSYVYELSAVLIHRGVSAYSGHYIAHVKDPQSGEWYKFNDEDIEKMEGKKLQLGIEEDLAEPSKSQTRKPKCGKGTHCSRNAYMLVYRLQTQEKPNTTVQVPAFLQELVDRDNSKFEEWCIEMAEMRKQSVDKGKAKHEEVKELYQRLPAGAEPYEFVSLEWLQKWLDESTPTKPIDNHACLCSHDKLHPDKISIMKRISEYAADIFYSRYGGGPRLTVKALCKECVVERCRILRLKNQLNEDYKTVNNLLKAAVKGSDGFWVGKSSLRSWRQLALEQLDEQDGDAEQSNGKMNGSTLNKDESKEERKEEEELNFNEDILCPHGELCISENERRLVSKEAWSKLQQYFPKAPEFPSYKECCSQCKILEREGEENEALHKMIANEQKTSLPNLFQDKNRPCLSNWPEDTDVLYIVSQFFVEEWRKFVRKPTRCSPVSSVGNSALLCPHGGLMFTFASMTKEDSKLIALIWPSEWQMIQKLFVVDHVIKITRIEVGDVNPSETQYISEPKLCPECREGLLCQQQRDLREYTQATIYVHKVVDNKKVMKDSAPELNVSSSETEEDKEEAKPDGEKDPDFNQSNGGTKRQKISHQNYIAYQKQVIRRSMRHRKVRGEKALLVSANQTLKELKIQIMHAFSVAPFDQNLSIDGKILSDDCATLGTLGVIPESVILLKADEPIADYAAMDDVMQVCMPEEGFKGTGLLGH
Procedure, shortened: as §1

[5] = molecular target: T4, USP5 (UniProt P45974)
T4 sequence (whole entry): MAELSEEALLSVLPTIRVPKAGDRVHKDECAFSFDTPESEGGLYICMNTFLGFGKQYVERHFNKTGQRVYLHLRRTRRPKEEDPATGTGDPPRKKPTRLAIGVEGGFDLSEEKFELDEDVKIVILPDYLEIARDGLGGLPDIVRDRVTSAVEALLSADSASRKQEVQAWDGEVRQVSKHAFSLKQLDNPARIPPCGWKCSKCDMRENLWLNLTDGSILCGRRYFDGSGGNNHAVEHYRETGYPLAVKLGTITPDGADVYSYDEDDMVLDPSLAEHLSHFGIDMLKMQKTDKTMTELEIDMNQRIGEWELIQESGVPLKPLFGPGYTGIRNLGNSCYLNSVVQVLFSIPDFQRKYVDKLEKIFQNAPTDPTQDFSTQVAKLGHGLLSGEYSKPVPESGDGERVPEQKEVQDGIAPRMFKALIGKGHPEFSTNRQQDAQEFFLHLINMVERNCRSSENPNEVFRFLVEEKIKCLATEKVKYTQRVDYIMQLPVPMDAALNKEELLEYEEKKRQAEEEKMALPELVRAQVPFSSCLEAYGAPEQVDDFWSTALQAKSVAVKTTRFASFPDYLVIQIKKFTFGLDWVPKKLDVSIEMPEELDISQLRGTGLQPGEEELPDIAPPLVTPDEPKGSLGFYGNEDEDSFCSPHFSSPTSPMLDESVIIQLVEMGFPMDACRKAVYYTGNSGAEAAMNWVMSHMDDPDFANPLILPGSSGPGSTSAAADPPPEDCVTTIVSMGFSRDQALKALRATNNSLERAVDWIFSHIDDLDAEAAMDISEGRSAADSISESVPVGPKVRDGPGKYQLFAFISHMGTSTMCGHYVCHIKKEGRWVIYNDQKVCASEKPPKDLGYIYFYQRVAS
Procedure, shortened: as §1

[6] = molecular target: USP54 (UniProt Q70EL1)
Procedure, shortened: as §1

[7] = molecular target: USP7 (UniProt Q93009)
Procedure, shortened: as §1

[8] = molecular target: T5, USP8 (UniProt P40818)
T5 sequence (whole entry): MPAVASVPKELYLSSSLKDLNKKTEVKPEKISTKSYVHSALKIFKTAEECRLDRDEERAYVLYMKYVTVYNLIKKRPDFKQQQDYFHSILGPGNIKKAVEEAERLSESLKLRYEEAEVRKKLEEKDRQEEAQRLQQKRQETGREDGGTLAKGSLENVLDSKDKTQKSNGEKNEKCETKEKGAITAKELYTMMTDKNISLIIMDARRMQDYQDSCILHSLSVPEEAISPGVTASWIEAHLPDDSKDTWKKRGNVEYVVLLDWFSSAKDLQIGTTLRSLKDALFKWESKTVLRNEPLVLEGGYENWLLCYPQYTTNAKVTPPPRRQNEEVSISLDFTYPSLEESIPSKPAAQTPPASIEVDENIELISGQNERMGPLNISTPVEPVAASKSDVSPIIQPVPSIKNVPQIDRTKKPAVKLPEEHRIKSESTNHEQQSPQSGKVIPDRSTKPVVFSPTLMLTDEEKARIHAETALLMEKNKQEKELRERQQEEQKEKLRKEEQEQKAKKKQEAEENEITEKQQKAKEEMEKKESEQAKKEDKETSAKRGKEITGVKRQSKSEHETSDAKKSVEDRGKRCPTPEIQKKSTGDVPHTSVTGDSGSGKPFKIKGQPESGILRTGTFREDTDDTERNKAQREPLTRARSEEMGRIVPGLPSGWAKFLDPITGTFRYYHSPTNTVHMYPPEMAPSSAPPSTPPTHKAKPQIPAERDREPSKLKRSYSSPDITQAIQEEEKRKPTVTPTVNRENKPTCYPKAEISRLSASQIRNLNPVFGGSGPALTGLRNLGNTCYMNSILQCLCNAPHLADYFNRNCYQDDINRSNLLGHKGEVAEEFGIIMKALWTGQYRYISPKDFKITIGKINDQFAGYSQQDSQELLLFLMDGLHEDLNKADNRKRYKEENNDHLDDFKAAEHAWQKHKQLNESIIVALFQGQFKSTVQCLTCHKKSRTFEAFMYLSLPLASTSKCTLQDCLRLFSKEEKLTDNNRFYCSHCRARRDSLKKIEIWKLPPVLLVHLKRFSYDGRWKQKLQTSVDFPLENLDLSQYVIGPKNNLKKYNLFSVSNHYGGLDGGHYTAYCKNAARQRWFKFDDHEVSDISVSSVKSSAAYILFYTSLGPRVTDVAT
Procedure, shortened: as §1

[9] = molecular target: USP9X (UniProt Q93008)
Procedure, shortened: as §1

[10] = molecular target: UniProt O00487
Procedure, shortened: as §1

Measured: log2 ratio of Biotin-Ahx-Ub-VS probe labelling

Sequence of USP46 (P62068 whole entry): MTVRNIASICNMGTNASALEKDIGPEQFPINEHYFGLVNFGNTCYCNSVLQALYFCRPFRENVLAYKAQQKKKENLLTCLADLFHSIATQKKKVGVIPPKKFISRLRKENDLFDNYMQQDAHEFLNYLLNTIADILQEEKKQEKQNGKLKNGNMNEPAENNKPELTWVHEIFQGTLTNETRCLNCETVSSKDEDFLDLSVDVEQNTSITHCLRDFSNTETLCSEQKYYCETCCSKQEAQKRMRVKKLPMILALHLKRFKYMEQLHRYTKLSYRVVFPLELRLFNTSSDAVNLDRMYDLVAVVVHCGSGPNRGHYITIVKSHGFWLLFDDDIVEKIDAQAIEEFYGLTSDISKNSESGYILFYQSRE
Sequence of USP9X (Q93008 whole entry): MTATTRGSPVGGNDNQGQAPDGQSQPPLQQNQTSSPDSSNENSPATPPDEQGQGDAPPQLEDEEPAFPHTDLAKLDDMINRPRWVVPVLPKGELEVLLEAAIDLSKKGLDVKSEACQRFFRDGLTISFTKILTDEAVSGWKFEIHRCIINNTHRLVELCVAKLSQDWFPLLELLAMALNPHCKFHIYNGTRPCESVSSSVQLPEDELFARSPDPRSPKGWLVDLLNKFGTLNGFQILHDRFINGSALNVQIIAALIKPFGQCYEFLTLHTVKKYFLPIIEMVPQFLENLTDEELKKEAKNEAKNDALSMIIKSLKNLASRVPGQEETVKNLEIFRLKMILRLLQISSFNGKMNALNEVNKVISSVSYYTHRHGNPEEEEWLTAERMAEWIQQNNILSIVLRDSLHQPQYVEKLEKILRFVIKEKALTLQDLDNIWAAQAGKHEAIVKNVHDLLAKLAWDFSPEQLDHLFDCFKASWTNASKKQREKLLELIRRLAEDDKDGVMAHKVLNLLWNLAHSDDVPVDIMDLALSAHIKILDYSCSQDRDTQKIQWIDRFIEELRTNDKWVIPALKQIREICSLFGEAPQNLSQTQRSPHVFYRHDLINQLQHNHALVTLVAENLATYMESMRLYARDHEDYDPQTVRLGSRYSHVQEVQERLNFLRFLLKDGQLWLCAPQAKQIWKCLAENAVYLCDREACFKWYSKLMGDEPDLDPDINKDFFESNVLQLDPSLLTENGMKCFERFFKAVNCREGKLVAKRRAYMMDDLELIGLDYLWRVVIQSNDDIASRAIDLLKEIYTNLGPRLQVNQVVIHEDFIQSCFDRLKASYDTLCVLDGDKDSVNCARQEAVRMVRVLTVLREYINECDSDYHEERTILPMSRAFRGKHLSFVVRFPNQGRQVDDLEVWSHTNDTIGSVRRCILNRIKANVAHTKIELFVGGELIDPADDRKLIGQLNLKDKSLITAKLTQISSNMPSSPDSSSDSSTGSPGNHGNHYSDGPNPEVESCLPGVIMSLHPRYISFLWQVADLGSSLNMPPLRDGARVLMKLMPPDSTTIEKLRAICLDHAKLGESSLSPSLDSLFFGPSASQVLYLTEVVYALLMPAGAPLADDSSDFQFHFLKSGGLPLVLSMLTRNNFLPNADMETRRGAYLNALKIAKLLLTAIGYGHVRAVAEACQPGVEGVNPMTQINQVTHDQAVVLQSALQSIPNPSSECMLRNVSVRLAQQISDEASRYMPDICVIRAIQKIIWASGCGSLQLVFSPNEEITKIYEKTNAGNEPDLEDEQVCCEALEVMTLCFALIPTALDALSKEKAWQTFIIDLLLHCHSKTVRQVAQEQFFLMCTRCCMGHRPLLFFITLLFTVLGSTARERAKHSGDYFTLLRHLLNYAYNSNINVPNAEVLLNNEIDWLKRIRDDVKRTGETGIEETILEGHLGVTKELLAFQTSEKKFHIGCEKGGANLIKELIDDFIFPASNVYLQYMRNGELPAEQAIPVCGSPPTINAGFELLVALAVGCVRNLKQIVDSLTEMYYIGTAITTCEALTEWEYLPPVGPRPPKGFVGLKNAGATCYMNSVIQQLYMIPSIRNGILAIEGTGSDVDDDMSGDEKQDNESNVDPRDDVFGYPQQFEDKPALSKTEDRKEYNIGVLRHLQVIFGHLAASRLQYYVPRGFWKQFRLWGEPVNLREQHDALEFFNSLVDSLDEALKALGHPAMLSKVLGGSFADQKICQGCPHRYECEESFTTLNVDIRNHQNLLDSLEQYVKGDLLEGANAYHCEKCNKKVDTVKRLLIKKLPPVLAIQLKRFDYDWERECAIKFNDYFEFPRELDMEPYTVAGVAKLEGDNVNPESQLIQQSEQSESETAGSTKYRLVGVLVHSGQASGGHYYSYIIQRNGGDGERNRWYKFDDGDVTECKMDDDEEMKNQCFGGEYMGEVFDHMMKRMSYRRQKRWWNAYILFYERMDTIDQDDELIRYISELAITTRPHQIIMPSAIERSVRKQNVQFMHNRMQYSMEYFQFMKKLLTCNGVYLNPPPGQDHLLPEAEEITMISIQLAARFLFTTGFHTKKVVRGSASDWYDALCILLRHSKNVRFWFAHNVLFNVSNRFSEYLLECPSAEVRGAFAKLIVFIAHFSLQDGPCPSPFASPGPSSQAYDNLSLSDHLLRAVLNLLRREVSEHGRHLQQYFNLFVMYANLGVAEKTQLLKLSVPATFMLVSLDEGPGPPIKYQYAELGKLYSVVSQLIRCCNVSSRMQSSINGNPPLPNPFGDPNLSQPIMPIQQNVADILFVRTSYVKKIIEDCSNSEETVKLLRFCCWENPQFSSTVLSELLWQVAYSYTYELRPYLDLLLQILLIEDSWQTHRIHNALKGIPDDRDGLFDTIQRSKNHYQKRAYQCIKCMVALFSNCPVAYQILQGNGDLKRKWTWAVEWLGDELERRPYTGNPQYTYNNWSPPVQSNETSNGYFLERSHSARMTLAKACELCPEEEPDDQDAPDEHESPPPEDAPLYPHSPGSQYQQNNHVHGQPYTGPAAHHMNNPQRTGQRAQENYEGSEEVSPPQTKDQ
Sequence of UniProt O00487 (O00487 whole entry): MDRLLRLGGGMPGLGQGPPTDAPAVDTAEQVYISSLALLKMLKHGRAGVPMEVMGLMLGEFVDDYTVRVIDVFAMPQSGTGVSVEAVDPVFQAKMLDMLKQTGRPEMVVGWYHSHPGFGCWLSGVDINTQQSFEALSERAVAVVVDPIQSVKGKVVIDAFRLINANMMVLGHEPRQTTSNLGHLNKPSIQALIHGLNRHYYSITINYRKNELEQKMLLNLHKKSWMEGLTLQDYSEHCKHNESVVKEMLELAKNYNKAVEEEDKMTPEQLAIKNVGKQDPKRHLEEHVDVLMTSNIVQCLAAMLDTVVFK
Sequence of USP7 (Q93009 whole entry, looked up): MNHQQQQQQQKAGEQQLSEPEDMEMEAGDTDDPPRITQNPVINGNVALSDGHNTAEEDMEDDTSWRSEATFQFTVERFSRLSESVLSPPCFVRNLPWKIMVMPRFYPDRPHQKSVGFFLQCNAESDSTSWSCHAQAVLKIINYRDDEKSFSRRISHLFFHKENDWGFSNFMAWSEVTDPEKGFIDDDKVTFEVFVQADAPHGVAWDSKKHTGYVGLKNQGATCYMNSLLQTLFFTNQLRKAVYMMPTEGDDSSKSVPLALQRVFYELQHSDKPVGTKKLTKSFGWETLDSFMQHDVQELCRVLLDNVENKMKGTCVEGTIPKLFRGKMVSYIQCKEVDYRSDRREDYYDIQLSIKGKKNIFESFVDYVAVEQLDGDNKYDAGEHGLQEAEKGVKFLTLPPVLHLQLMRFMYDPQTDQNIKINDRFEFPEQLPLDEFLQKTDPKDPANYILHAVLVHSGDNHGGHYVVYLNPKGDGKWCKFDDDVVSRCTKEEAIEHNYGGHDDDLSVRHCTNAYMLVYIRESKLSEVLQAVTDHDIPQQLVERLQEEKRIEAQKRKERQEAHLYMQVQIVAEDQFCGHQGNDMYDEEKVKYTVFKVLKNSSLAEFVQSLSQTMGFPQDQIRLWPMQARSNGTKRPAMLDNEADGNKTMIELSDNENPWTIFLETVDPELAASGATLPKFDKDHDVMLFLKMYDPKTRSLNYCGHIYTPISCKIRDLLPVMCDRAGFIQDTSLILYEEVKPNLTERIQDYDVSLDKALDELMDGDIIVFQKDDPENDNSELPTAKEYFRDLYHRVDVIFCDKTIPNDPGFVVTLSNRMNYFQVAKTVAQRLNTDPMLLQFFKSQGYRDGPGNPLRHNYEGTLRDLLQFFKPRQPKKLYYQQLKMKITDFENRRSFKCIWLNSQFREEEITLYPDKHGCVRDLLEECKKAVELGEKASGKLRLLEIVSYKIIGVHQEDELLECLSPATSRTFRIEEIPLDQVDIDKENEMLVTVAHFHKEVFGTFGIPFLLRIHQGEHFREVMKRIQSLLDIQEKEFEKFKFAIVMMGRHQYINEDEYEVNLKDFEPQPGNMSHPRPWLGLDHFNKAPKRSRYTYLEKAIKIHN

COc1ccccc1C(C)NC(=O)CCl (stereo not given)
inactive: [1] -0.0523 | [2] -0.0541 | [3] -0.334 | [4] -0.321 | [5] -0.208 | [6] 0.256 | [7] -0.235 | [8] -0.576 | [9] -0.174 | [10] 0.0235

From the supplement of paper PMC11732987, “Enantioselective OTUD7B fragment discovery through chemoproteomics screening and high-throughput optimisation” (Communications Chemistry, 2025)
